# Source: PubChem BioAssay (Tox21)
# Records with an inconclusive call do not appear. Where a structure was tested more than once in an assay, its records may differ in their call. The source made the active and inactive calls. Unless noted, the call rests on the fitted dose curve; in most records, active means well fitted cell-killing curve with a large enough effect in the repeat runs (not every such curve was filed as active); inconclusive means weak or mixed curves, or effect the other way; inactive means no such curve, though single readings can be large or run the other way.
# Test system: not listed separately
# Experiment: qHTS assay to identify small molecule antagonists of the farnesoid-X-receptor (FXR) signaling pathway - cell viability counter screen (AID 743221); further: nearly all actives have a fitted effect of over 50% in size; further: potency means the concentration at half of the fitted maximal effect
# Settings: FXR-bla HEK293T viability, CellTiter-Glo luminescence, 16 h; series mostly up to 62.6 µM; activity change, negative = cytotoxicity: at the top concentration
# In short: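 Here viability was scored by luminescence after CellTiter-Glo addition to wells already read for beta-lactamase. Prior treatment: compound plus CDCA (50 uM final), 16 h, 37 C, HEK 293T FXR-bla cells.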
# On the % scale 0 is the no-effect control and ±100 the full control effect.
SMILES,"activity change, negative = cytotoxicity",Potency
C[C@H]1CNCCc2ccc(Cl)cc21,-20.8% (inactive),
O=C(O)C(F)(F)C(F)(F)C(F)(F)C(F)(F)C(F)(F)C(F)(F)C(F)(F)C(F)(F)C(F)(F)C(F)(F)F,-11.1% (inactive),
Cc1cc(=O)[nH]o1,7.35% [at 81.1 µM] (inactive),
Nc1nc(=S)[nH][nH]1,2% (inactive),
CC(C)=CCOc1c2occc2cc2ccc(=O)oc12,-11.5% (inactive),
COc1cc(Cl)c(OC)cc1Cl,1.14% (inactive),
CC1(C)[C@H](C=C(Cl)Cl)[C@@H]1C(=O)O[C@@H](C#N)c1cccc(Oc2ccccc2)c1,-12.6% (inactive),
COC(=O)C(C)N(C(=O)Cc1ccccc1)c1c(C)cccc1C (centres undefined),2.92% (inactive),
COc1nn(C(=O)NS(=O)(=O)c2ccccc2OC(F)(F)F)c(=O)n1C,-4.68% (inactive),
c1ccc(CN2CCNCC2)cc1,-0.918% [at 232 µM] (inactive),
CC(C)N(CCC(C(N)=O)(c1ccccc1)c1ccccn1)C(C)C (centres undefined),8.36% (inactive),
O=C(CBr)OCc1ccccc1,7.02% (inactive),
CN1C(=O)C(O)N=C(c2ccccc2)c2cc(Cl)ccc21 (centres undefined),5.27% [at 81.1 µM] (inactive),
C=CCC1([C@H](C)CCC)C(=O)NC(=O)NC1=O,-25.9% [at 81.1 µM] (inactive),
CCCCC(CC)COP(=O)(Oc1ccccc1)Oc1ccccc1 (centres undefined),-13.5% (inactive),
COP(=S)(OC)Oc1cc(Cl)c(I)cc1Cl,-4.01% (inactive),
[CH3][Sn]([CH3])([Cl])[Cl],,55.9 µM (active) and inactive
C(=NC1CCCCC1)=NC1CCCCC1,,inactive
Clc1cccc2ccccc12,3.26% (inactive),
CO/C=C(/C(=O)OC)c1ccccc1COc1cccc(C(F)(F)F)n1,-11.8% (inactive),
O=C(CBr)c1ccccc1,-0.683% [at 81.1 µM] (inactive),
CC1(C)CCC(Cc2ccc(Cl)cc2)C1(O)Cn1cncn1 (centres undefined),-5% (inactive),
O=NN1CCCCCC1,-11% (inactive),
CCCCN(N=O)C(=N)N[N+](=O)[O-],1.58% [at 81.1 µM] (inactive),
CCC(COC(=O)c1cc(OC)c(OC)c(OC)c1)(c1ccccc1)N(C)C (centres undefined),0.534% (inactive),
C=CC(=O)OC,-0.1% [at 81.1 µM] (inactive),
CC(C)(C)C(O)C(Oc1ccc(Cl)cc1)n1cncn1 (centres undefined),-8.7% [at 81.1 µM] (inactive),
C=CCN1CC[C@]23c4c5ccc(O)c4O[C@H]2C(=O)CC[C@@]3(O)[C@H]1C5,2.38% (inactive),

# Biological target: Vitamin D3 receptor (Homo sapiens) (UniProt P11473)
# Experiment: qHTS assay to identify small molecule agonists of the vitamin D receptor (VDR) signaling pathway (AID 743222; calls by dose curve)
# Settings: HEK293T VDR-UAS-bla, beta-lactamase FRET ratio, 16 h; series mostly up to 63.5 µM; activation: at the top concentration
# In short: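 In VDR-bla cells, compound-induced beta-lactamase expression is quantified by FRET substrate fluorescence. Treatment lasts 16 h at 37C; substrate develops 2 h at room temperature.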
# Chain of Vitamin D3 receptor (Homo sapiens) (P11473 whole entry, looked up): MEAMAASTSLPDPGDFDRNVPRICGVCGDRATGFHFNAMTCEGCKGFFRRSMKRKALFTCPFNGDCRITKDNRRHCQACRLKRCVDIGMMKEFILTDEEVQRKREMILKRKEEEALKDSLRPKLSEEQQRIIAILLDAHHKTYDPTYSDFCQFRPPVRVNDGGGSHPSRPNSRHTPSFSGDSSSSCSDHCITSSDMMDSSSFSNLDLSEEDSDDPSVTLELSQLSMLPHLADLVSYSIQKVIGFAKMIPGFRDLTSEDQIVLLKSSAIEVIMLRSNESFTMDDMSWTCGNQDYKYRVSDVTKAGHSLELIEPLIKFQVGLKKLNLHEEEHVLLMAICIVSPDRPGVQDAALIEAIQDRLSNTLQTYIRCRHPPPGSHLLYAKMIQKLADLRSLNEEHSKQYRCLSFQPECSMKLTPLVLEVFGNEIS
SMILES,activation,outcome
O=S1(=O)OC(c2cc(Br)c(O)c(Br)c2)(c2cc(Br)c(O)c(Br)c2)c2ccccc21,4.03% (inactive),
C[C@H]1CNCCc2ccc(Cl)cc21,2.27% (inactive),
CCOC(=O)[C@]1(c2ccccc2)Oc2ccccc2[C@@H]1N,-22.9% (inactive),
O=C(O)C(F)(F)C(F)(F)C(F)(F)C(F)(F)C(F)(F)C(F)(F)C(F)(F)C(F)(F)C(F)(F)C(F)(F)F,5.67% (inactive),
Nc1nc(=S)[nH][nH]1,-8.43% (inactive),
CC(C)=CCOc1c2occc2cc2ccc(=O)oc12,-8.06% (inactive),
COc1cc(Cl)c(OC)cc1Cl,2.86% (inactive),
CC1(C)[C@H](C=C(Cl)Cl)[C@@H]1C(=O)O[C@@H](C#N)c1cccc(Oc2ccccc2)c1,13% (inactive),
COc1nn(C(=O)NS(=O)(=O)c2ccccc2OC(F)(F)F)c(=O)n1C,5.77% (inactive),
c1ccc(CN2CCNCC2)cc1,-9.8% [at 236 µM] (inactive),
CC(C)N(CCC(C(N)=O)(c1ccccc1)c1ccccn1)C(C)C (centres undefined),-3.65% (inactive),
O=C(CBr)OCc1ccccc1,-0.268% (inactive),
C=CCC1([C@H](C)CCC)C(=O)NC(=O)NC1=O,3.05% [at 81.1 µM] (inactive),
CCCCC(CC)COP(=O)(Oc1ccccc1)Oc1ccccc1 (centres undefined),-10.1% (inactive),
COP(=S)(OC)Oc1cc(Cl)c(I)cc1Cl,3.48% (inactive),
[CH3][Sn]([CH3])([Cl])[Cl],,inactive
C(=NC1CCCCC1)=NC1CCCCC1,,inactive
Clc1cccc2ccccc12,9.26% (inactive),
CO/C=C(/C(=O)OC)c1ccccc1COc1cccc(C(F)(F)F)n1,-14.4% (inactive),
CC1(C)CCC(Cc2ccc(Cl)cc2)C1(O)Cn1cncn1 (centres undefined),-0.805% (inactive),
O=NN1CCCCCC1,6.11% (inactive),
CCCCN(N=O)C(=N)N[N+](=O)[O-],0.575% [at 81.1 µM] (inactive),
CC(C)(C)c1cc([N+](=O)[O-])cc([N+](=O)[O-])c1O,-20.8% (inactive),
CCC(COC(=O)c1cc(OC)c(OC)c(OC)c1)(c1ccccc1)N(C)C (centres undefined),-9.22% (inactive),
C=CC(=O)OC,-7.44% [at 81.1 µM] (inactive),
C=CCN1CC[C@]23c4c5ccc(O)c4O[C@H]2C(=O)CC[C@@]3(O)[C@H]1C5,-3.39% (inactive),
